Measurements taken from PubChem BioAssay AID1903 (Southern Research Specialized Biocontainment Screening …, 2009).
Screen size: about 310,000 compounds; about 1,200 (0.39%) were called active. No rule for the calls is given here. These entries were drawn from the full list. Entries with a potency or affinity are not part of this list.

Biological target: Large T antigen (Simian virus 40) (UniProt P03070)
Assay: SV40 large T antigen inhibitors, biochemical (AID 1903)
Conditions: SV40 large T antigen ATPase/helicase inhibition assay; at 20 µM; stronger effect = higher value

Sequence of Large T antigen (Simian virus 40) (P03070 whole entry, looked up): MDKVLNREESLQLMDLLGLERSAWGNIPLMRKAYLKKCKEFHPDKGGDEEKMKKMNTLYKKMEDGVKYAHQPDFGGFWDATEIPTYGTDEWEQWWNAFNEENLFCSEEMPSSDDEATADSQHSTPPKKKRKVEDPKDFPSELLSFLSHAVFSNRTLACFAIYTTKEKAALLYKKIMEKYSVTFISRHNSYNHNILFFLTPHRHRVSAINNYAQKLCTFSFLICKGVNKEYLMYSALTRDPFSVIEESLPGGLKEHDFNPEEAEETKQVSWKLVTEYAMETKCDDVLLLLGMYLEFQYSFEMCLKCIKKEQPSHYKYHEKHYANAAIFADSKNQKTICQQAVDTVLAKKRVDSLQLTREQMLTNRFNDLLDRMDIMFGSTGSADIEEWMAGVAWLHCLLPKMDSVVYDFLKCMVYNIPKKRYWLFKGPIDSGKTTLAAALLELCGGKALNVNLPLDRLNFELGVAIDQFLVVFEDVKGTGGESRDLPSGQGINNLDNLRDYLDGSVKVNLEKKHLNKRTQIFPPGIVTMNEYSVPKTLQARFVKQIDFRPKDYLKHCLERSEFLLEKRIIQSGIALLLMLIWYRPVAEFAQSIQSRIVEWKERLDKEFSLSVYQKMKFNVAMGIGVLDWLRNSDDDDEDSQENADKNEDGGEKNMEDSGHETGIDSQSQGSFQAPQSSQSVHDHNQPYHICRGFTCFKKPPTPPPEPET

inhibition, inactive:
CC(=O)c1ccc(OC(=O)C(CCS(C)(=O)=O)N2C(=O)c3ccccc3C2=O)cc1 (stereo not drawn) 3.15%
COc1ccc(NC(=O)C(CCS(C)(=O)=O)N2C(=O)c3ccccc3C2=O)cc1 (stereo not drawn) 11.7%
CCOC(=O)N1CCN(C(=O)CC(C)S(=O)(=O)c2cc3c(cc2C)NC(=O)CO3)CC1 (stereo not drawn) 6.54%
Cc1ccc(-n2c(SCC(=O)OC(C)C)nnc2-c2ccncc2)cc1 9.08%
Cc1cc(=O)c2ccccc2s1 23.3%
O=c1[nH]c2ccc(F)cc2[nH]c1=O 22.1%
O=c1[nH]c2ccccc2c2ccccc12 11.7%
O=C1Nc2ccc(F)cc2C12SCCS2 -3.17%
CC(=O)N1CCN(c2cc(N3CCc4ccccc4C3)c(F)cc2[N+](=O)[O-])CC1 29.4%
COc1ccc(C(=O)O)cc1N1C(=O)Nc2ccccc2N1O 13.6%
O=C(NCc1cccs1)C1CC(O)CN1C(=O)Nc1ccccc1 (stereo not drawn) 3.53%
Nc1ccc(-c2nc3ccccc3[nH]2)cc1 6.85%
Nc1ccccc1Nc1nc2ccccc2[nH]1 26.5%
COc1ccc(CCNC(=O)c2cn(C)c3ccc(S(=O)(=O)N4CCOCC4)cc3c2=O)cc1OC 5.2%
C=CCNS(=O)(=O)c1ccc(OC)c(C)c1 1.44%
CCCN1C(=O)/C(=C/c2ccc(C)s2)NC1=S 8.4%
O=C(/C=C/c1ccc([N+](=O)[O-])s1)N1CCN(c2ccccc2)CC1 16%
O=c1oc(/C=C/c2ccc([N+](=O)[O-])s2)nc2ccccc12 6.31%
O=C(N/N=C/c1ccc([N+](=O)[O-])s1)C(O)c1ccccc1 (stereo not drawn) 4.11%
CN(C(=O)/C=C/c1ccc([N+](=O)[O-])s1)c1ccccc1 -0.18%
CCN1C(=O)/C(=C/c2ccc(C)s2)NC1=S 11.9%
CCCCc1c(C(=O)O)cc(OC)cc1C(=O)O 12.1%
O=C(CSc1nc(O)cc(=O)n1-c1ccc(Cl)c(Cl)c1)Nc1ccc(Cl)cc1Cl 28.9%
Cn1nccc1C(=O)N1CCC(Cc2ccccc2)CC1 11.7%
COC(=O)CC1C(=O)NCCN1C(=O)Nc1ccc(Cl)c(Cl)c1 (stereo not drawn) 4.47%
CCC(C)NC(=O)CCc1c(C)nc2c(c(C)nn2-c2ccccc2)c1C (stereo not drawn) 6.67%
CC(=O)c1c(C)oc2ccc(N(C(C)=O)S(=O)(=O)c3cccc4cccnc34)cc12 10.6%
FC(F)(F)c1ccc(Cl)c(NC2=NCCCCC2)c1 7.53%
CC(C)OC(=O)C(C(=O)C(F)(F)F)c1cc(NS(=O)(=O)c2ccc3ccccc3c2)c2ccccc2c1O (stereo not drawn) 15.1%
COc1ccc(/C=N/n2nnnc2N)cc1OC 11.7%
CCOc1cc(/C=N\n2nnnc2N)ccc1O 33.9%
CCOc1ccc(/C=N/n2nnnc2N)cc1OCC 5.4%
COc1cc(/C=N/n2nnnc2N)ccc1OC(C)=O 12.9%
O=C(NCc1ccccn1)c1ccc(Cl)c(S(=O)(=O)N2CCCCC2)c1 6.41%
COc1ccc(CNC(=O)C2CCN(S(=O)(=O)N3CCCCC3)CC2)cc1 7.96%
NC(=O)c1cc(S(=O)(=O)N2CCN(c3ccc([N+](=O)[O-])cc3)CC2)cs1 14.4%
CCOC(=O)c1cnc2cc(F)c(F)cc2c1N1CCOCC1 0.2%
O=C(COc1c(Cl)cc(Cl)cc1Cl)c1ccc(Cl)cc1 2.07%
CC(=O)Nc1ccc(NS(=O)(=O)c2ccc3c(c2)oc(=O)n3C)cc1 10.1%
Cc1ccc(NS(=O)(=O)c2ccc3c(c2)oc(=O)n3C)cc1 6.64%
Cc1ccc(NC(=O)CN2C(=O)c3ccccc3S2(=O)=O)c(C)c1 10.7%
CN(C)c1ccc(C(=O)NCC2CCCO2)cc1 (stereo not drawn) 5.69%
CN(C)c1ccc(CNCC2CCCO2)cc1 (stereo not drawn) 7.34%
CCCNC(=O)C(=O)Nc1ccc(N(C)C)cc1 18.4%
COCC(=O)Nc1ccc(N(C)C)cc1 33.7%
CC1CCN(C(=O)Cn2c(=O)n(CCCC(=O)NCc3ccco3)c(=O)c3sccc32)CC1 8.64%
O=C(Nc1ccccc1C(=O)Nc1ccccc1)c1cccs1 5.41%
Cc1c(C(=O)Nc2cc(S(=O)(=O)N3CCOCC3)ccc2N2CCOCC2)oc2ccccc12 0.37%
CCC(CC)C(=O)Nc1nnc(S(=O)(=O)N(CC)c2ccc(OC)cc2)s1 3.96%
Cc1ccc(S(=O)(=O)N2CCOCC2)cc1C(=O)c1nccn1C 8.29%
Cc1ccc(S(=O)(=O)ON=C2CCN(S(=O)(=O)c3ccccc3)CC2)cc1 1.39%
CC1=C/C(=N\OS(=O)(=O)c2ccccc2)C=CC1=O 26.7%
CCc1nnc(NC(=O)CSc2nnc(Cc3cc(=O)[nH]c(=O)[nH]3)n2-c2ccc(OC)cc2)s1 3.92%
NC(=NCCc1c[nH]c2ccccc12)NS(=O)(=O)c1ccc(F)cc1 -1.17%
CCCNCc1cc(OC)c(OCC(=O)NCCc2ccccc2)cc1Br 6.19%
COc1cccc(NC(=S)N2CCCC2c2ccc(OC)c(OC)c2)c1 (stereo not drawn) 12.4%
CN(C)S(=O)(=O)c1cccc(N2C(=O)CC3(CCCCC3)CC2=O)c1 7.26%
O=C(O)c1ccccc1NS(=O)(=O)c1ccc2ccccc2c1 -0.61%
CCn1nc(C(=O)OCc2cccc(S(=O)(=O)N(C)C)c2)c2ccccc2c1=O 8.67%
O=c1c2ccccc2sn1-c1ccc(S(=O)(=O)N2CCCC2)cc1 9.42%
O=C(O)c1ccccc1NS(=O)(=O)c1cccc(C(F)(F)F)c1 9.6%
Cc1ccc(-c2nn(C)c(=O)c3ccccc23)cc1S(=O)(=O)N1CCCC1 0.12%
O=C1CC(c2ccc(O)c(O)c2)Oc2cc(O)cc(O)c21 (stereo not drawn) 45.5%
CC(C)=CCc1c(O)ccc2c1OC(c1ccc(O)c(O)c1)CC2=O (stereo not drawn) 17%
Cc1ccc(OCCCCN2CCC(C)CC2)c(Br)c1 3.72%
Cc1ccc(C=C2C(=O)c3ccccc3C2=O)o1 12.7%
O=C1/C(=C\c2ccc(Br)o2)Cc2ccccc21 6.99%
O=C(COc1ccc(F)cc1F)N1CCCCCCC1 1.37%
Oc1cccc(NC(=S)Nc2ccccc2)c1 21.3%
Cc1cccc(OCC(=O)Nc2ccc(N3CCCC3)cc2)c1C -18.4%
COc1ccc(NC(=S)NC(=O)c2ccccc2Cl)cc1 9.58%
O=C(NC(=S)Nc1ccc(Cl)cc1)c1cncc(Br)c1 10.2%
O=C(NC(=S)Nc1ccccc1O)c1ccccc1Cl 13.8%
O=C(O)c1ccc(NC(=S)NC(=O)c2cncc(Br)c2)cc1 13.1%
CCOc1ccc(-c2ccc3nnc(SCC(=O)NCC4CCCO4)n3n2)cc1 (stereo not drawn) 20.9%
c1ccc2cc(Cn3ccnc3)ccc2c1 5.43%
C/C(=N\NC(=O)COc1ccc(C)cc1[N+](=O)[O-])c1cccs1 15%
N#Cc1ccc(CSc2nc(N)cc(N)n2)cc1 -0.44%
CC(C)CCn1c(=O)c2ccccc2n2c(CCl)nnc12 12.5%
CCOCCCn1c(=O)c2ccccc2n2c(=S)[nH]nc12 31.1%
Cn1c(=O)c2ccccc2n2c(=S)[nH]nc12 1.39%
CC(C)CCn1c(=O)c2ccccc2n2c(CN3CCCC3)nnc12 15.1%
O=C(Nc1ccc(S(=O)(=O)Nc2ncccn2)cc1)c1cnc(Cl)c(Cl)c1 24.8%
Cc1ccn(CCC(=O)Nc2ccc(-c3ccno3)cc2)n1 10.3%
C=C(c1cccc2ccccc12)P(=O)(O)O 8.15%
CCOC(=O)c1c(NC(=O)COC(=O)c2nc(Cl)ccc2Cl)sc(C(=O)N(C)C)c1C 3.76%
Cc1ccc(NC(=O)c2ccc(COc3ccccc3)o2)nc1 -5.11%
Cc1ccc(Nc2nc(-c3c(C)nc4ncccn34)cs2)cc1 17.2%
Fc1ccc(Nc2nc(-c3cccnc3)cs2)cc1 6.02%
CCN(CC)c1ccc(Nc2nc(-c3cccnc3)cs2)cc1 20.5%
Cc1nc2ncccn2c1-c1csc(Nc2ccccc2)n1 16.1%
O=S(=O)(c1cccs1)N1CCC2(CC1)OCCN2S(=O)(=O)c1ccccc1 11.8%
CN(Cc1c(C(=O)N/N=C/c2ccccc2)nnn1-c1nonc1N)c1ccccc1 -1.98%
Cc1c(C(=O)N2CC(C)OC(C)C2)[nH]c2ccc(Br)cc12 (stereo not drawn) 0.93%
CCOC(=O)C(NCc1ccc(OC)cc1)(NC(C)=O)C(F)(F)F (stereo not drawn) 0.08%
O=C1NC(=O)/C(=C\c2ccccc2OCc2ccc([N+](=O)[O-])cc2)N1 16%
O=Cc1ccccc1OCCOc1ccc([N+](=O)[O-])cc1 26.7%
C=CCn1c(-c2cccc(Cl)c2)n[nH]c1=S 4.07%
CCCCCC(=O)NNC(=S)NC(C)=O 7.61%
CC(C)(C)C(=O)CN1CCN(S(=O)(=O)c2ccc(F)cc2)CC1 1.15%
CCOc1ccc(C(=O)CN2CCN(S(=O)(=O)c3ccc(F)cc3)CC2)cc1 6.42%
Cc1ccc(S(=O)(=O)N2CCN(Cc3cc(C(C)C)ccc3O)CC2)cc1 -1.91%
COc1cc(NC(=O)CN2CCN(S(=O)(=O)c3ccc(C(C)C)cc3)CC2)cc(OC)c1 4.71%
